Assay results as given in PubChem BioAssay (NCI).
The panel holds about 83,000 compounds, 20% with a hit somewhere; the sample as a whole holds those more often.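 In brief: 96-well plates, 48 h treatment, single concentration, percent growth endpoint.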 A number with no mark means an inactive call. Active and inactive are the calls of the source.

test system: UACC-62 melanoma; experiment: NCI-60 one-dose screen, 48 h (100 = growth as untreated, 0 = no growth, -100 = all killed); conditions: 10 µM unless noted
Procedure: Growth inhibition of the UACC-62 human tumor cell line is measured as a screen for anti-cancer activity. Cells are grown in 96 well plates and exposed to the test compound for 48 hours. Compounds are tested at a single concentration, which is 10^-5 M for most compounds. The reported endpoint is percent growth (GI% or GIPRCNT), where numbers from 0 - 100% represent growth inhibition, and numbers from -100% - 0 represent cell death. For example, a value of 40 represents 60% growth inhibition. A value of 0 means no net growth occurred over the course of the experiment. A value of -40 indicates 40% of cells at the beginning of the experiment died by the end of the experiment. A value of -100 means all cells are dead at the end of the experiment.
NCI-60 Human Tumor Cell Lines Screen was performed using the standard one-dose NCI protocol, which is described in more detail at https://dtp.cancer.gov/discovery_development/nci-60/default.htm.
Compounds with GIPRCNT values below 10 were considered active. Activity score was based on GIPRCNT using the following formula: […]
Score is 0 for GIPRCNT values of 100 or above, 50 for GIPRCNT values of 0, and 100 for GIPRCNT values of -100.

SMILES | growth
COc1cc(-c2cc(-c3cccc(OCC(=O)O)c3)[nH]c(=O)c2C#N)cc(OC)c1OC | 95.5%
CCN(CC)c1ccnc(CNCCSC(c2ccccc2)(c2ccccc2)c2ccc(OC)cc2)c1 | -39.3% (active)
CC12CC[C@@H]3[C@]4(C)COC(c5cn[nH]c5-c5cccc(Cl)c5)O[C@@H]4CC[C@@]3(C)[C@@H]1CC(C1=CCOC1=O)O2 (stereo not given in full) | 26.9%
COc1cc(-c2ccc(/C=N/NC(=O)c3[nH]c4ccc(Br)cc4c3-c3ccccc3)s2)cc(OC)c1OC | 84.5%
COc1ccc(C(=O)/C=C/c2ccc3ccccc3c2)cc1S(N)(=O)=O | -55.6% (active)
C=C1CCC2C3(C)COC(c4cccs4)OC3CCC2(C)C1CC(Sc1ccccc1)C1=CCOC1=O (stereo not given) | 71.7%
COc1cc2c(c(OC)c1OC)C(=O)CC(c1cccc(NC(=O)c3cc(NC(=O)[C@@H](N)CO)ccc3C)c1)O2 (stereo not given in full) | 109%
Cn1cc(-c2nc(N)nnc2-c2c[nH]c3ccc(F)cc23)c2cccnc21 | 29.8%
O=C(N1c2ccccc2Sc2ccccc21)n1ccc2cccnc21 | 47.5%
COc1ccc2[nH]cc(-c3cc(N)n4nc(-c5cn(C)c6ccccc56)cc4n3)c2c1 | -76.5% (active)
COc1ccc(-c2cc(C(=O)NCc3ccccc3)nn2-c2ccc(S(C)(=O)=O)cc2)cc1OC | 111%
N#Cc1c(-c2cccc(O)c2O)cc(-c2ccc3ccccc3c2)[nH]c1=O | 77.5%
CC(=O)/C=C/c1cccc2c1C(=O)NC(C)(c1cc3cc(Br)ccc3oc1=O)N2 (stereo not given) | 13%
COC(=O)/C=C/c1cccc2c1C(=O)NC(C)(c1cc3cc4ccccc4cc3oc1=O)N2 (stereo not given) | 49.2%
O=C(NNc1nc2cc(C(F)(F)F)ccc2n2cccc12)c1cnccn1 | -41.1% (active)
Cc1c(C(=O)NNC(=O)Nc2ccc(Cl)cc2)nnn1-c1ccc(Br)cc1 | 88.7%
CCC(C)(C)c1ccc(OCCCCN2CCN(c3ccncc3)CC2)cc1 | -74.5% (active)
CC(C)C(C(=O)O)n1c(O)c(/C=C2/C=c3cc4c(cc3=NC2=O)OCO4)sc1=S (stereo not given) | 89.2%
CCOC(=O)C1=C(N)N(c2ccccc2)C2=C(C(=O)CC(C)(C)C2)C1c1ccccc1Cl (stereo not given) | 44%
CSc1ccccc1NC(=O)c1ccc2nnn(/C(C#N)=C/c3ccccn3)c2c1 | -98.8% (active)

SMILES | growth
CC12CC[C@@H]3[C@]4(C)COC(c5cn[nH]c5-c5ccc(Br)cc5)O[C@@H]4CC[C@@]3(C)[C@@H]1CC(C1=CCOC1=O)O2 (stereo not given in full) | 41.5%
O=C1CC(Sc2n[nH]c(-c3ccncc3)n2)C(=O)N1c1ccc(Br)cc1 (stereo not given) | 96.9%
CCCCCCCCc1ccc(C(=O)Nc2ccc(C)cc2C(=O)O)cc1C | 91.3%
Cc1cc2nc3c([nH]c2cc1C)c1ccc(=O)cc1n3CCN(C)C | 65.8%
COc1cc(-c2ccc(/C=N/NC(=O)c3[nH]c4ccc(Br)cc4c3-c3ccccc3)o2)cc(OC)c1OC | 77.2%
COc1ccc(C(=O)/C=C/c2cc3c(cc2Br)OCO3)cc1S(N)(=O)=O | 39.2%
COc1ccc2oc3c4[nH]c5ccccc5c4c4c(c3c2c1)C(=O)N(C(=O)OC(C)(C)C)C4=O | -77.3% (active)
N#Cc1c(-c2cccc(Cl)c2Cl)cc(-c2ccc3ccccc3c2)[nH]c1=O | 76.2%
Cc1cc(N=C2NC(=O)CS2)n[nH]1 | 93.5%
COc1ccc(-c2ccnc(SCc3cc4cc(OC)ccc4[nH]c3=O)n2)cc1 | 16.4%
CCCCCCCCc1ccc(C(=O)Nc2cccc(P(=O)(O)O)c2)cc1 | 91.8%
CC1=C(C(=O)c2ccccc2)C(c2cccc3ccccc23)n2c(nc3ccccc32)N1 (stereo not given) | 37.5%
COc1ccc2c(c1)c(-c1cc3nc(-c4cn(C)c5ncc(Br)cc45)cc(N)n3n1)cn2C | -82.2% (active)
O=C(Cn1c(/C=C/c2ccccc2)nc2ccccc2c1=O)Nc1ccc(Cl)cc1 | 90.4%
CN(C)CCn1c2ccccc2c2nc3ccc([N+](=O)[O-])cc3nc21 | -25.5% (active)
CCCCSc1nc(Nc2ccc(C(C)=O)cc2)c(C#N)c(-c2ccc(OC)cc2)n1 | 96.2%
CN(C)CCOc1ccc(C(=O)C2[C@H](c3ccc(Cl)cc3)[C@@H](c3ccccc3)NC23C(=O)Nc2ccccc23)cc1 (stereo not given in full) | 78.8%
Nc1nnc(-c2c[nH]c3ncc(Br)cc23)c(-c2c[nH]c3ccc(F)cc23)n1 | 15.6%
C=C1CC[C@@H]2[C@]3(C)COC(c4cn[nH]c4-c4ccc(C)cc4)O[C@@H]3CC[C@@]2(C)[C@@H]1C/C=C1/C(=O)OCC1O (stereo not given in full) | -31.3% (active)
C#C[C@]1(O)CC[C@H]2[C@@H]3CC=C4c5sc(-c6ccc([N+](=O)[O-])cc6)nc5CC[C@]4(C)[C@H]3CC[C@@]21C | 10.6%
